Screening results (PubChem)
Most compounds without a hit are left out; they make up all but 17% or so of the library.
ATXN2 expr inh – inhibitors of ATXN2 expression. HEK-293 ATXN2-luciferase reporter, luminescence, 24 h. Potency, µM (highest dose often 57 µM), for inactives: top-dose activity change, negative = inhibition, hits mostly inhibitors. actives 0.72% (n = 360,000); also: % is scaled to controls: 0 for no effect and ±100 for the full control effect; nearly all actives have a fitted effect of over 55% in size
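qHTS (up to 57 uM final) was run with 24 h compound exposure of reporter cells at 37 °C. Each well was multiplexed: SteadyGlo luminescence measured ATXN2-luciferase expression after a fluorogenic Gly-Phe-AFC viability readout (25 uM final).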
TGFb SMAD3 inh – inhibitors of TGF-b signaling; HepG2 CAGA-GFP TGF-b/SMAD3 reporter, GFP fluorescence, 18 h; TGF-beta stimulated, 500 pg/mL final; Potency, µM (doses to about 46.1 µM), for the others: top-dose activity, negative = inhibition, actives largely listed as inhibitors; actives 1.2% (n = 410,000); AID 588855; also: % is scaled to controls: 0 for no effect and ±100 for the full control effect; nearly all actives have a fitted effect of over 65% in size
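Cell-based qHTS in HEPG2 carrying a CAGA-GFP Smad reporter; compounds added before 500 pg/mL final TGF-beta, 18 h incubation at 37 degrees C, GFP fluorescence quantified per cell by imaging cytometry.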
TDP1 cell CPT – growth inhibition of DT40 Tdp1-/-;hTDP1 cells with camptothecin (screen for TDP1 inhibitors). Potency, µM (series often up to 46.2 µM), for the others: at the highest dose activity change, negative = growth inhibition, most hits filed as inhibitors. chicken DT40 Tdp1-/-;hTDP1 cells + 20 nM CPT, ATP luminescence, 48 h. AID 686979. actives 12% (n = 420,000); also: % is scaled to controls: 0 for no effect and ±100 for the full control effect; nearly all actives have a fitted effect of over 55% in size
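Chicken DT40 Tdp1-/- cells stably complemented with human TDP1 were seeded at 400 cells/well in medium containing 20 nM camptothecin, exposed to pin-transferred compounds, and grown at 37 °C for at least 48 hr. Viability was read as ATP luminescence.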
HepG2 viability – kills HepG2 cells in TGF-b inhibitor counter-screen; HepG2 CAGA-GFP viability, ATP luminescence, 18 h; Potency, µM (highest dose often 46.1 µM), without a hit: top-dose activity change, negative = cytotoxicity, hits mostly cytotoxic; actives 0.76% (n = 410,000)
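CellTiter-Glo luminescence gave cytotoxicity after 18 hours at 37 degrees C. The cells were HepG2 CAGA-GFP in 1% FBS DMEM, stimulated with 500 pg/mL TGF-beta after compound addition. %Activity was normalised to no-cell wells (complete cell-killing) and DMSO (no toxicity), and curves were fitted and classified.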
DT40 TDP1 no CPT – qHTS for Inhibitors of human tyrosyl-DNA phosphodiesterase 1 (TDP1): qHTS in cells in absence of CPT; Potency, µM (highest dose often 46.2 µM), inactives show top-dose activity change, negative = growth inhibition, usual class: inhibitors; actives 15% (n = 420,000); DT40 Tdp1-/- hTDP1 cells, no CPT, ATP luminescence, 48 h; AID 686978, 2013; also: % is scaled to controls: 0 for no effect and ±100 for the full control effect; nearly all actives have a fitted effect of over 55% in size
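Growth of hTDP1-complemented DT40 Tdp1-knockout cells is measured by ATP luminescence after at least 48 hr compound exposure at 37 °C, with DMSO substituting for the 20 nM CPT used in the parallel screen.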
S2 tox – viability counter-screen for ATXN expression inhibitors; S2 cells (HEK-293 line with an ATXN2-luciferase reporter) viability, CellTiter-Fluor protease fluorescence, 24 h; Potency, µM (titrated, usually from 56.7 µM), usual class: cytotoxic; actives 0.49% (n = 400,000); AID 651635; also: nearly all actives have a fitted effect of over 40% in size
* = called active by the depositor; i = inactive; ? = inconclusive; . = not tested or not shown; [ ] = dose if it differs, or a comment. Calls follow the shape of the dose curve; as a rule, active = well fitted curve in the direction sought with a large enough effect; inconclusive = small, poorly fitted or top-dose-only effect, or another doubt; inactive = no such curve, though single readings can be large; an effect the other way counts as inactive or inconclusive. Potency is read from the fitted curve at half-maximal effect.

SMILES | ATXN2 expr inh | TGFb SMAD3 inh | TDP1 cell CPT | HepG2 viability | DT40 TDP1 no CPT | S2 tox
COc1ccc(CCNc2oc(COc3ccccc3F)nc2C#N)cc1OC | 4% | 0% | ? | -23% | 26µM* | i
Cc1ccc(-n2nc(C)c3c(C)c(CCC(=O)NCCCOC(C)C)c(C)nc32)cc1 | -38% | -8% | 23µM* | 1% | ? | i
COc1cccc(OCCn2cc(/C=N/NC(=O)c3ccncc3)c3ccccc32)c1 | ? | ? | ? | -38% | ? | i
CC1CN(S(=O)(=O)c2ccc(C(=O)Nc3ccc(S(=O)(=O)N4CCOCC4)cc3)cc2)CC(C)O1 (stereo not given) | -15% | -17% | ? | -6% | 13µM* | i
Cc1ccc(Cl)cc1S(=O)(=O)N1CCC(C(=O)NC2CCN(Cc3ccccc3)CC2)CC1 | -34% | -2% | ? | -4% | 15µM* | i
CCOc1cc(CNCCCN2CCOCC2)ccc1OCC(=O)NC(C)(C)C | -8% | 4% | 1% | 7% | 1% | i
Cc1ccc(N(CC(C)C)S(=O)(=O)c2nnc(NC(=O)C(C)C)s2)cc1 | . | ? | ? | 0% | ? | .
COc1ccc(-c2cc(C(=O)Nc3cccc(S(=O)(=O)NCc4ccco4)c3)c3ccccc3n2)cc1OC | . | -36% | 10µM* | -3% | 6.5µM* | i
O=C(O)CSc1nc2c(c(C(F)(F)F)n1)CCc1ccccc1-2 | -16% | -15% | -6% | -4% | -9% | i
CC1(C(=O)NS(=O)(=O)c2ccccc2Cl)CCN1C(=O)c1ccccc1CCc1ccccc1 (stereo not given) | 6% | -1% | -8% | -4% | ? | i
CC(C)N(Cc1ccccc1)C(=O)C1CCCN(c2ncnc3c2nc2n3CCCCC2)C1 (stereo not given) | . | -29% | ? | -39% | 18µM* | ?
COc1ccc(N2Cc3cccc(C(=O)Nc4ccc(F)cc4)c3C2=O)cc1 | . | 8% | 10µM* | 1% | 8.2µM* | .
Nc1ncccc1OCc1cccc(C(F)(F)F)c1 | 2% | -21% | -18% | -6% | 6.5µM* | i
CCCc1c(C)nc(N2CCN(c3ccc(F)cc3)CC2)[nH]c1=O | . | 19% | ? | -45% | ? | ?
CCc1ccc(-c2nc(CN3CCCC(C(=O)NCc4ccccc4Cl)C3)c(C)o2)cc1 (stereo not given) | ? | ? | 6.5µM* | -41% | 4.6µM* | ?
Cn1c(=O)c2c(-c3ccccc3)n(-c3cc(Cl)c([N+](=O)[O-])cc3O)cc2n(C)c1=O | -3% | ? | ? | -51% | -15% | i
COc1ccc(OC)c(S(=O)(=O)NCC(c2ccc3c(c2)OCO3)N2CCOCC2)c1 (stereo not given) | -4% | 19% | -5% | -2% | 0% | i
Cc1cc(S(=O)(=O)Nc2ccc(C(=O)NCC(c3ccco3)N3CCCCC3)cc2)ccc1F (stereo not given) | -5% | 0% | -9% | -24% | -24% | i
CN(C)c1ccc(C(CNS(=O)(=O)c2ccc(F)cc2)N2CCc3ccccc32)cc1 (stereo not given) | -5% | -16% | ? | -69% | ? | i
COc1cc(-c2ccc(N=Nc3ccc4c(S(=O)(=O)O)cc(S(=O)(=O)O)c(N)c4c3O)c(OC)c2)ccc1N=Nc1ccc2c(S(=O)(=O)O)cc(S(=O)(=O)O)c(N)c2c1O | . | . | ? | . | ? | i
O=C(Nc1ccc2c(c1)CCC2)c1ccccc1 | 55% | -7% | ? | -19% | 16µM* | i
O=C1C2C3C=CC(C3)C2C(=O)N1/N=C/c1cn(Cc2ccc(F)cc2)c2ccccc12 (stereo not given) | ? | ? | -3% | 0.89µM* | -19% | i
Cc1ccc(NC(=O)c2cc(S(=O)(=O)N3CCc4ccccc43)ccc2F)cc1Cl | . | 13% | 4.1µM* | 1% | 5.8µM* | .
CSCCC(NS(=O)(=O)c1ccc2c(c1)oc(=O)n2C)C(=O)N1CCN(c2cc(Cl)ccc2C)CC1 (stereo not given) | . | 0% | ? | -4% | 15µM* | .
COc1ccccc1CNC(=O)COC(=O)c1ccc(N2CCCC2=O)cc1 | . | 28% | -14% | 17% | -27% | ?
SMILES | ATXN2 expr inh | TGFb SMAD3 inh | TDP1 cell CPT | HepG2 viability | DT40 TDP1 no CPT | S2 tox
CCCCOc1ccc(-c2nnc(-c3ccncc3)o2)cc1 | 26% | -4% | ? | -36% | 21µM* | i
COc1ccc(-c2nc3c(c(SCc4ccc(Br)cc4)n2)Cc2c(CO)cnc(C)c2O3)cc1 | 4% | -26% | ? | -5% | 4.1µM* | i
CCC(=O)OCC(=O)[C@@]1(OC(=O)CC)[C@H](C)C[C@H]2[C@H]3[C@H]([C@@H](O)C[C@@]21C)[C@@]1(C)C=CC(=O)C=C1C[C@H]3Cl | . | . | -28%[21.1 µM] | . | -29%[21.1 µM] | i
O=C(N/N=C/c1ccc2c(c1)OCO2)c1cccc(NC(=O)c2ccccc2Cl)c1 | -4% | -20% | 8.2µM* | -19% | 8.2µM* | ?
COc1ccc(-n2c(SCC(=O)O)nc3sc4c(c3c2=O)CCC4)cc1 | -33% | -9% | -2% | -3% | -2% | i
COc1ccc(Cn2c(SCC(=O)NCc3ccccc3)nc3ccccc32)cc1 | -33% | ? | ? | -30% | ? | ?
CCOC(=O)CN(C)C(=O)C1CC(CO[Si](C)(C)C(C)(C)C)=CN1C(=O)OC(C)(C)C (stereo not given) | . | -16% | . | -3% | . | .
COc1cc(CNCCNC(=O)c2nonc2N)ccc1OCc1ccc(Cl)cc1 | -17% | ? | ? | -78% | 21µM* | i
Cc1ccc(C(=O)CSc2nsc(C)c2C#N)cc1 | 48% | -9% | ? | -3% | -29% | i
CCOC(=O)c1ccccc1NC(=O)CN(c1cccc(C)c1C)S(=O)(=O)c1ccccc1 | 9% | -37% | 7.3µM* | -15% | 5.8µM* | i
COc1ccccc1CN(C)C(=O)CN1CCN(C(=O)c2cccs2)CC1 | . | 8% | ? | 7% | ? | i
Clc1cccc2c1Sc1ccccc1CC2N1CCNCC1 (stereo not given) | ? | ? | 18µM* | -110% | 18µM* | ?
Cc1cc(NC(=O)N(C)CCc2c(C)nn(C)c2C)ccc1Br | 9% | -4% | ? | -3% | ? | i
CSc1nc(NCc2ccco2)c2ccccc2n1 | -13% | -18% | ? | -12% | ? | i
O=C(c1ccccn1)N(Cc1ccco1)C1(C(=O)NC2CCCC2)CCCCC1 | -7% | -27% | -28% | -9% | ? | ?
